RGS12 GoLoco inh: RGS12 GoLoco-Gai1 interaction inhibition | Gai1:RGS12 GoLoco peptide FP, rhodamine, 10 min | AID 880 | P63096 | 230,000 compounds, 0.44% hits | Potency, µM (doses to about 61.6 µM), inactives show at the top dose activity, negative = inhibition, actives largely listed as inhibitors; active = well fitted inhibition curve with a large enough effect, not every such curve was filed as active; inactive = no such curve, though single readings can be large or run the other way; also: potency is read from the fitted curve at half-maximal effect; nearly all actives have a fitted effect of over 30% in size
Target sequence (P63096 whole entry, looked up): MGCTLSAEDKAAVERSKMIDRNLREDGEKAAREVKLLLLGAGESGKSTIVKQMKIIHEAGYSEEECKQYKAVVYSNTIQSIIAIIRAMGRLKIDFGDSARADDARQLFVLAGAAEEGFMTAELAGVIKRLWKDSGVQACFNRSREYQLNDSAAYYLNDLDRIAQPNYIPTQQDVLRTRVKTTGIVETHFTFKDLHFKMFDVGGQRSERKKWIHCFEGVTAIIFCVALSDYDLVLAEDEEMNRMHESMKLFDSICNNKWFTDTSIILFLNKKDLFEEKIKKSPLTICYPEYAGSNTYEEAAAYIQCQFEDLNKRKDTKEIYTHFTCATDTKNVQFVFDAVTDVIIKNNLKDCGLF
NPSR antagonist: blocks cAMP signaling of the human neuropeptide S receptor; 220,000 compounds, 1% hits; CHO-NPSR cells, cAMP TR-FRET, antagonist mode; Q6W5P4; Potency, µM (highest dose often 38.3 µM), for the others: at the top dose activity change, negative = inhibition, actives largely listed as inhibitors; active = well fitted curve in the direction sought with a large enough effect; inconclusive = small, poorly fitted or top-dose-only effect, or another doubt; inactive = no such curve, though single readings can be large; an effect the other way counts as inactive or inconclusive; also: potency is read from the fitted curve at half-maximal effect; nearly all actives have a fitted effect of over 50% in size
Sfp PPTase inh: blocks B. subtilis Sfp PPTase activity | Potency, µM, without a hit: largest response in the series, negative = inhibition, most hits filed as inhibitors | 310,000 compounds, 3.5% hits | Biochemical Sfp PPTase activity, qHTS; active = well fitted curve in the direction sought with a large enough effect; inconclusive = small, poorly fitted or top-dose-only effect, or another doubt; inactive = no such curve, though single readings can be large; an effect the other way counts as inactive or inconclusive;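 also: the enzyme is Sfp with the accession as filed and its product quenches rhodamine fluorescence; potency is read from the fitted curve at half-maximal effect; 0% = enzyme reaction without inhibitor and -100% = no enzyme wells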
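After 15 min at room temperature with compound, 15 nM Sfp received 5 uM rhodamine-CoA plus 12.5 uM BHQ-2-ybbR (50 mM Hepes pH 7.6, 10 mM MgCl2). Rate came from the fluorescence difference over 30 min, ex 525/em 598 nm.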
ALDH1A1 inh: inhibitors of human aldehyde dehydrogenase 1A1; P00352; Purified ALDH1A1, NADH fluorescence, propionaldehyde substrate; Potency, µM (titrated, usually from 75.3 µM), for the others: top-dose activity, negative = inhibition, actives largely listed as inhibitors; 220,000 compounds, 7.3% hits; AID 1030;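 also: potency is read from the fitted curve at half-maximal effect; plate controls were no enzyme wells and a reference inhibitor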
JMJD2E inh: blocks human JMJD2E demethylase activity; B2RXH2; JMJD2E catalytic domain, FDH-coupled NADH fluorescence (FDH is formaldehyde dehydrogenase); Potency, µM (highest dose often 57.1 µM), for the others: at the highest dose activity change, negative = inhibition, usual class: inhibitors; 230,000 compounds, 1.6% hits; AID 2147;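 also: potency is read from the fitted curve at half-maximal effect; 0% = wells with enzyme and -100% = buffer wells without enzyme; nearly all actives have a fitted effect of over 50% in size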
Target sequence (B2RXH2 1-337 limits assumed): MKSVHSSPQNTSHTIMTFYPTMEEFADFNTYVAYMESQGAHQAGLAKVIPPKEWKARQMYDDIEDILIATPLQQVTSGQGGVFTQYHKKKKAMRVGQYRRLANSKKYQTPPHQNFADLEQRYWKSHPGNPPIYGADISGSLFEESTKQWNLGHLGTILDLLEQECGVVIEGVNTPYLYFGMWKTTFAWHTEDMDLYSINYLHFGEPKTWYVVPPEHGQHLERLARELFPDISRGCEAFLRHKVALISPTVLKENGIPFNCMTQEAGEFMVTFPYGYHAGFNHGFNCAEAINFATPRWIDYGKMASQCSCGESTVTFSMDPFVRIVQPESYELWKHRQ
FBPA coupling cs: inhibits coupling enzyme system, counter-screen for aldolase hits; coupling enzyme system counterscreen, AmpLite Red fluorescence; activity change, negative = inhibition, % at 58.2 µM, hits read low; 290,000 compounds, 0.67% hits; AID 2472; in the data active = activity change below about -30%
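Fluorescence at 525 nm excitation and 598 nm emission measured inhibition of the coupled detection system without aldolase. Compounds (at 57.5 uM final) were preincubated 10 min at room temperature with coupling enzyme reagent before a 20 min substrate/AmpLite Red step.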
Starred values were filed as active, the others as inactive; ? = inconclusive; nt = not tested or not shown; [ ] = another dose, or the depositor's remark. Rows were chosen to be rich in hits. Some 8.5% of all compounds tested hit in one or more screens of this group. Unless noted, calls follow the shape of the dose curve; as a rule, active = well fitted inhibition curve with a large enough effect (not every such curve was filed as active); inconclusive = small, poorly fitted or top-dose-only effect, or another doubt; inactive = no such curve, though single readings can be large or run the other way. Unless noted, % is scaled to controls: 0 for no effect and ±100 for the full control effect.

SMILES | RGS12 GoLoco inh | NPSR antagonist | Sfp PPTase inh | ALDH1A1 inh | JMJD2E inh | FBPA coupling cs
COc1ccc(CNC(=O)N[C@H](C(=O)O)C(C)C)cc1OC | -7% | 11% | 24% | nt | -5% | 4
CC(C)C/C(O)=C/c1nc2cc(Cl)ccc2oc1=O | 42% | 6% | 56µM* | ? | 4% | -3
COC(=O)c1cccc(NC(=O)CSc2nnc(C)o2)c1 | nt | nt | 14% | nt | nt | 1
COc1ccc2c(c1)OCC(Cc1ccc(O)c(OC)c1)C2=O (stereo unspecified) | -12% | nt | 2% | ? | -2% | 5
Cc1nc2sc(C(=O)O)c(N)c2c2c1COC(C)(C)C2 | -11% | -17%[46.1 µM] | 40µM* | 14µM* | -9% | -3
CCOc1ccc(NC(=O)C2CCN(S(=O)(=O)c3ccc4c(c3)NC(=O)C(C)S4)CC2)cc1 (stereo unspecified) | nt | nt | 13% | nt | nt | nt
S=c1nc(C23CC4CC(CC(C4)C2)C3)[nH][nH]1 | 3% | 5% | 56µM* | nt | -24% | -3
O=S(=O)(NCc1csc(-c2ccccc2)n1)c1ccc(Cl)s1 | -32% | -27%[46.1 µM] | -27% | -3% | 3% | -36*
COc1ccc(S(=O)(=O)N(CC(=O)NC2CC2)c2ccc(C)cc2)cc1 | 8% | -11% | 5% | -15% | 3% | 1
O=C(Cc1ccccc1)NNc1ccc2ccccc2c1 | 7% | -4% | 17% | -8% | 25µM* | 0
COc1c(S(=O)(=O)n2nc(C)cc2C)ccc(Cl)c1Cl | -1% | -13%[46.1 µM] | -29% | 28µM* | -2% | 1
COc1ccc(C(=O)N2CCOC2CNC(=O)C(=O)NCCc2ccccc2OC)cc1 (stereo unspecified) | nt | nt | 22% | nt | nt | nt
O=C(O)/C(=C\c1cccc([N+](=O)[O-])c1)c1ccc(S(=O)(=O)N2CCCCC2)s1 | -9% | 11% | -19% | 4µM* | 12% | 2
CC(=O)c1cc(NC(=O)c2cccc(C(F)(F)F)c2)c(=O)oc1/C=C/N(C)C | -3% | -10%[46.1 µM] | 5% | 5% | 7% | 3
CCOC(=O)C(=O)C1=C(N2CCOCC2)/C(=C\c2cccc([N+](=O)[O-])c2)CC1 | 28% | -8% | ? | 2.2µM* | -2% | 6
CCOC(=O)c1c(NC(=S)Nc2ccc(OC)cc2)sc2c1CCC2 | 7% | ? | ? | ? | 0% | -7
COc1cc([N+](=O)[O-])cc(/C=N/NC(=O)C(C)Nc2cccc3ccccc23)c1O (stereo unspecified) | 5% | -15% | 4% | -4% | 4.5µM* | -28
Nn1cnnc1SCC(=O)Nc1ccc2c(c1)OCO2 | 3% | -3% | 12% | 3% | 8% | 0
CCOC(=O)COc1cccc2c(=O)n(CC(=O)N3CCCc4ccccc43)ccc12 | 4% | -9%[46.1 µM] | 6% | ? | -25% | 0
O=C(/C=C/c1ccccc1Cl)c1ccc(O)cc1 | 1% | 7% | -8% | -3% | 7% | -1
CC(=O)Nc1ccc2cc3ccc(NC(C)=O)cc3nc2c1 | 3% | 37%[7.67 µM] | -3% | nt | ? | -33*
O=C(O)/C(=C\c1ccco1)NC(=O)c1cccc2ccccc12 | 7% | -6%[46.1 µM] | 79µM* | 12% | -8% | 0
COc1ccc(-c2noc(COc3ccc4c(c3)OCO4)n2)cc1OC | -12% | 8%[46.1 µM] | 8% | 3% | -8% | -2
COc1ccc(C(=O)CC(c2ccccc2)C2CCCCC2=O)cc1 (stereo unspecified) | 9% | -13%[46.1 µM] | 20% | 0.5µM* | -4% | 4
COc1ccc(C(=S)NC2CCCCC2)cc1 | nt | -27%[46.1 µM] | 35µM* | -6% | -19% | 0
SMILES | RGS12 GoLoco inh | NPSR antagonist | Sfp PPTase inh | ALDH1A1 inh | JMJD2E inh | FBPA coupling cs
Cc1oc(-c2ccccc2F)nc1CS(=O)CC(=O)NC1CCCCC1 (stereo unspecified) | nt | nt | -2% | nt | nt | 1
CC1CCN(CC(=O)Nc2ccc(C(=O)N3CCCCC3)cc2)CC1 | nt | nt | -13% | nt | nt | 2
CC(=O)Nc1nc(=S)ss1 | 8% | 0%[46.1 µM] | 16µM* | 3.2µM* | -3% | 6
O=C(COC(=O)CNC(=O)c1sc2ccccc2c1Cl)Nc1c(Cl)cc(Cl)cc1Cl | -3% | 7% | -8% | 7% | 0% | 0
CSc1ccccc1NC(=O)c1noc(C)c1[N+](=O)[O-] | nt | nt | 45µM* | nt | nt | nt
COc1ccc(CNC(=O)COC(=O)CCOc2ccccc2)cc1 | 1% | 9% | 13% | ? | 9% | 3
COc1cc(N/N=C/c2ccccc2O)ncn1 | 35% | 10% | 2% | 11% | 25µM* | -1
CCOC(=O)/C(=C\c1ccc(OC(F)F)cc1)C1=Nn2c(nnc2-c2ccc(Cl)cc2)SC1 | 0% | 10µM* | -22% | 14µM* | -21% | -8
CCN1C(=O)/C(=C2/Sc3ccccc3N2CC)SC1=S | nt | nt | -4% | nt | nt | 6
O=C1[C@H]2[C@@H](/C=C/c3ccccc3)N3C(=O)CN(Cc4ccccn4)C(=O)[C@@]3(Cc3ccccc3)[C@H]2C(=O)N1c1ccccc1 | nt | nt | 11% | nt | nt | 1
CCOC(=O)CC1CCCCN1C(=O)c1ccc2nc(CCOC)oc2c1 (stereo unspecified) | nt | nt | 7% | nt | nt | nt
CCCCN(Cc1ccccc1)C(=O)C1CCCN(S(=O)(=O)c2cnc[nH]2)C1 (stereo unspecified) | 3% | -19%[46.1 µM] | 4% | 14µM* | 16% | 3
CCCN1C(=O)/C(=C/c2ccc(C)o2)SC1=Nc1ccc(OCC)cc1 | -9% | -13%[46.1 µM] | 7.9µM* | 7.9µM* | -16% | -23
O=C(NCCC1=CCCCC1)C(=O)NCC1OCCCN1S(=O)(=O)c1ccc(F)cc1 (stereo unspecified) | 1% | 4% | 17% | 22µM* | 11% | 0
Cc1cc2c(OCC(CNC(C)(C)C)OC(=O)c3ccccc3)cccc2[nH]1 (stereo unspecified) | 4% | nt | 9% | 7% | nt | nt
Cc1ccc2c(c1)C(=O)c1ccccc1CS2=O (stereo unspecified) | -8% | 0% | ? | 2.5µM* | 0% | 1
CCc1ccc(S(=O)(=O)NCCc2cn3cccc(C)c3n2)s1 | 4% | 5% | 14% | -13% | -8% | 4
COc1cccc(S(=O)(=O)Nc2cccc(C(=O)N3CCCCCC3)c2)c1 | 0% | -3% | 0% | 14µM* | 1% | 6
CCC(=O)N1CCN(c2ccc(NC(=S)NC(=O)c3cc4ccccc4o3)cc2)CC1 | nt | nt | -4% | nt | nt | nt

Screens from PubChem BioAssay.
